This note sets out measurements from PubChem BioAssay (NCI).

About 83,000 compounds went through this panel and 20% of them were active in at least one assay; those are over-represented in the sample as a whole.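 Step 1: grow cells in 96-well plates. Step 2: add test compound at a single concentration. Step 3: incubate 48 h. Step 4: record percent growth.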 Unmarked numbers belong to inactive results. Calls of active or inactive are those of the source. How the source made its calls: active means growth percent below 10; inactive means the rest.

What all share (assay): NCI-60 one-dose screen, 48 h (100 = growth as untreated, 0 = no growth, -100 = all killed)
Common to all, as to details: 10 µM unless noted

Assay [1] concerns SR leukemia.
The test system of assay [2] is RPMI-8226 leukemia.
Assay [3] has as its system OVCAR-8 ovarian.
The test system of assay [4] is OVCAR-5 ovarian.
Assay [5] relates to SK-OV-3 ovarian.
Assay [6] deals with IGROV1 ovarian.
The subject of assay [7] is OVCAR-3 ovarian.
Assay [8] deals with HS 578T breast.
Assay [9] deals with NCI/ADR-RES ovarian.
The test system of assay [10] is T-47D breast.
For assay [11], the system named is BT-549 breast.
In assay [12] the test system is MDA-MB-435 melanoma.
Assay [13] has as its system SW-620 colon.
In assay [14] the test system is MCF7 breast.
Assay [15] relates to HCT-116 colon.
Assay [16] deals with HCC-2998 colon.
Assay [17] deals with KM12 colon.
Assay [18] relates to OVCAR-4 ovarian.

On to `N#Cc1c(-c2cccs2)cc(-c2cnccn2)nc1SCC(=O)Nc1ccc(Br)cc1`, for which the growth in [1] is 79.5%; in assay [2], 99.5%; in [3], 94.6%; in assay [4] it was 86.7%; in assay [5], 97.6%; in assay [6], 64.8%. Besides, the growth in [7] is 96.3%; in assay [8], 68.6%; in [9], 85.8%; in [10], 96.2%; in assay [11], 65.4%; in [12] it was 74.4%. Besides, the growth was 77.3% in assay [13]; 66.6% in assay [14]; 69% in assay [15]; 99.7% in [16]; 97.7% in assay [17].

Take `O=c1c2ccccc2nc(COc2ccccc2)n1NS(=O)(=O)c1ccc(Cl)cc1`: the growth in [1] is 57.6%; in assay [2] it was 95.6%; in assay [3], 92%; in [4], 91.2%; in assay [18], 95.2%; in assay [6] it was 61.7%. Further, the growth was 103% in assay [7]; 75% in assay [8]; 73% in [9]; 74.8% in assay [10]; 106% in [11]; 5.47% (active) in [12]. For the same compound, the growth was 64.1% in assay [13]; 41.9% in [14]; 83.6% in assay [15]; 77.6% in [16]; 55.2% in assay [17].

Turning to `COc1cc(-c2ccc3ncnc(NCc4ccccc4)c3c2)cnc1OC`, the growth in assay [1] was 62.1%; in [2] it was 34.5%; in assay [3] it was 70.7%; in assay [4], 28.9%; in assay [5], 43.2%; in assay [6] it was -31.8% (active). For the same compound, the growth in assay [7] is 43.4%; in assay [8], 20%; in assay [9], 68.3%; in assay [10], 2.37% (active); in assay [11] it was 57.2%; in [12] it was 77.1%. Further, the growth in assay [13] is 74.6%; in assay [14], 27%; in assay [15], 78.1%; in assay [16] it was 73.2%; in assay [17], 95.2%.

For the compound `Fc1ccc(-c2cc3nc(C(Cl)Cl)nc(-c4ccco4)n3n2)cc1`, the growth in assay [1] was 64.8%; in assay [2], -31.5% (active); in [3], 10.4%; in assay [4], -13.7% (active); in assay [5], 18.8%; in [6] it was 74.3%. In addition, the growth is -46.9% (active) in [7]; -6.45% (active) in assay [8]; -18.9% (active) in [9]; 7.31% (active) in [10]; 82.4% in assay [11]; -1.86% (active) in [12]. For the same compound, the growth was 3.29% (active) in [13]; -8.71% (active) in assay [14]; -36.8% (active) in assay [15]; -69.1% (active) in assay [16]; -24.5% (active) in assay [17].

On to `COC(=O)/C=C/c1c(C2(C)NC(=O)c3ccccc3N2)c(=O)oc2ccc(Cl)cc12` (stereo not drawn), for which the growth is 108% in assay [1]; 94.7% in [2]; 101% in [4]; 98.7% in [18]; 106% in [5]; 68.1% in assay [6]. The growth in [7] was 102%; in assay [8] it was 90.9%; in assay [9] it was 98.3%; in assay [10], 91.6%; in assay [11], 87.4%; in [12], 102%. In addition, the growth was 96.3% in assay [13]; 86.9% in assay [14]; 88.6% in assay [15]; 102% in [16]; 93.4% in assay [17].

With `COc1cc(Cn2cc3c(c2)-c2onc(CN4CCCC4)c2CC3)cc(OC)c1OC`, the growth in assay [1] is 97.9%; in assay [2], 88%; in assay [4], 99%; in assay [18], 72.7%; in [5] it was 108%; in assay [6], 101%. Besides, the growth was 100% in assay [7]; 97.7% in assay [8]; 94.9% in assay [9]; 76.1% in [10]; 93.2% in assay [11]; 96.4% in assay [12]. Besides, the growth in [13] was 104%; in assay [14], 80.6%; in assay [15] it was 95.9%; in assay [16], 106%; in assay [17], 90.3%.

In the case of `CCO/C=N/C1=C(C#N)C(c2ccc(F)cc2)c2sc3c(CC)cccc3c2O1` (stereo not drawn), the growth was 6.82% (active) in assay [1]; 27.2% in assay [3]; 29.2% in [4]; 60.4% in [18]; 64.4% in [5]; 23.5% in assay [6]. Further, the growth was -17.4% (active) in assay [7]; 32.5% in assay [8]; 9.33% (active) in assay [9]; 42.7% in assay [10]; 27.7% in assay [11]; -12.9% (active) in [12]. Moreover, the growth in assay [13] was 30.1%; in [14] it was 14.8%; in assay [15] it was 16.2%; in assay [16], 15.6%; in assay [17], 14.8%.

For the compound `C=C=COc1cccc(/C(N)=N/C(N)=N/c2nc3ccccc3s2)c1`, the growth is 6.37% (active) in [1]; 62.8% in assay [3]; 83.4% in assay [4]; 89.4% in assay [18]; 102% in [5]; 57.7% in [6]. For the same compound, the growth was 100% in [7]; 59.9% in [8]; 88.5% in assay [9]; 63.1% in assay [10]; 56% in [11]; 77.8% in [12]. For the same compound, the growth in [13] is 94.9%; in assay [14], 93.1%; in [15], 25.1%; in [16] it was 102%; in assay [17], 71.1%.

For the compound `COc1cc(/C=N/NC(=O)c2cn(C3CC3)c3c(OC)c(N4CC5CCCNC5C4)c(F)cc3c2=O)ccc1O` (stereo not drawn), the growth in assay [1] was -13.4% (active); in [3], 74.2%; in assay [4], 38.4%; in assay [18] it was -52.8% (active); in assay [5], 119%; in assay [6] it was 16.4%. Further, the growth is -73% (active) in [7]; 107% in assay [8]; 98.5% in assay [9]; -30.4% (active) in [10]; 107% in assay [11]; 95.3% in assay [12]. Besides, the growth in assay [13] is 0.437% (active); in assay [14], -27.7% (active); in assay [15], -59.1% (active); in assay [16] it was 14.8%; in assay [17], 69.2%.
